Compound activity (PubChem)
KDM5B inh = Primary screen for KDM5B Histone Demethylases FDH-coupled qHTS; Lysine-specific demethylase 5B (Homo sapiens), Q9UGL1; KDM5B demethylase, FDH-coupled NADH fluorescence (FDH is formaldehyde dehydrogenase); Potency, µM (highest dose often 57.7 µM), actives largely listed as inhibitors; hit rate 2.6% among 220,000; AID 1347165, 2019; note: nearly all actives have a fitted effect of over 70% in size
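Compound dilutions met 200 nM (final) KDM5BΔAP for 10 min at room temperature before substrate addition. The substrate mix held 12.5 µM H3K4me3 with cofactors 25 µM α-ketoglutarate and 50 µM Fe²⁺. NADH signal gain over 30 min defined activity.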
IP6K1 inhibitor = Primary qHTS assay for small molecule inhibitors of Inositol hexaphosphate kinase 1 (IP6K1). IP6K1 kinase, ADP-Glo luminescence, 2 h; active compounds read low. activity change, % (series mostly up to about 58 µM). hit rate 0.81% among 140,000; in the data active = activity change below about -25%
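ADP-Glo luminescence measures ADP made by human IP6K1 during a 2 h RT reaction with ATP/IP6 (mix at 1.3 mM/130 uM); top library doses 57.5 and 19.1 uM final.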
IP6K1 conf = Confirmatory qHTS assay for small molecule inhibitors of Inositol hexaphosphate kinase 1 (IP6K1). shares compounds with IP6K1 inhibitor. recombinant IP6K1 kinase, ADP-Glo luminescence, 2 h. Potency, µM (top dose mostly 49 µM), hits mostly inhibitors. hit rate 13% among 1,200. AID 1645852, 2021; note: nearly all actives have a fitted effect of over 65% in size
A number is an active result. Rows were chosen to be rich in hits. Some 2.8% of all compounds tested hit in one or more screens of this group. Unless noted, calls come from the whole dose curve; as a rule, active = well fitted inhibition curve with a large enough effect; inconclusive = small, poorly fitted or top-dose-only effect; inactive = no such curve, though single readings can be large or run the other way.

Results for CSc1ccccc1NC(=O)c1ccc(-c2ccccc2)cc1 ?
KDM5B inh: inactive

Results for COc1ccc(-c2cc3c(ccn3C(C)C)c(C(=O)NCc3c(C)cc(C)[nH]c3=O)n2)cn1 ?
KDM5B inh: inconclusive; IP6K1 inhibitor: inactive

Results for Cc1nn(CC(=O)Nc2ccc(N3CCCCC3)cc2)c(=O)c2ccccc12 ?
KDM5B inh: inactive

Results for CCOC(=O)c1ccc(NC(=O)c2csc3c2CCCC3)cc1 ?
KDM5B inh: inconclusive; IP6K1 inhibitor: -33; IP6K1 conf: inconclusive

How did COc1ccc(-n2c(=O)c3c(n2Cc2ccccc2)CN(CCCc2ccccc2)CC3)cc1 do in these assays?
KDM5B inh: inactive; IP6K1 inhibitor: -28; IP6K1 conf: inactive

Results for CCCNC(=O)C1CC(=O)N(c2n[nH]c3cccc(F)c23)C1 (stereo not drawn) ?
KDM5B inh: inactive; IP6K1 inhibitor: inactive

How did CC(C)Cc1ccc(C(C)C(=O)NC(CC(C)C)C(N)=O)cc1 (stereo not drawn) do in these assays?
KDM5B inh: inactive

What do the screens show for `O=C(Nc1ccc(F)cc1)C(Oc1ccc(S(=O)(=O)N2CCOCC2)cc1)c1ccccc1` (stereo not drawn)?
KDM5B inh: inactive

How did CN(C)CCN(C)C(=O)c1cc(-c2ccccc2F)cc2c1OCCN2Cc1cccnc1 do in these assays?
KDM5B inh: inactive; IP6K1 inhibitor: inactive

How did CCc1nc2nccc(-c3cc(OC)c(OC)c(OC)c3)n2n1 do in these assays?
KDM5B inh: inconclusive; IP6K1 inhibitor: inactive

Results for Cc1cc(C)c(C)c(S(=O)(=O)N2CCN(CC(=O)NC(=O)NC(C)(C)C)CC2)c1C ?
KDM5B inh: inactive

What do the screens show for `COC(=O)N1CC2(Cc3ccccc3N(C(C)=O)C2)C1`?
KDM5B inh: inactive; IP6K1 inhibitor: -25; IP6K1 conf: inactive

What do the screens show for `CCc1nc(-c2c3n(c(=O)n(CC(=O)Nc4cc(C)ccc4C)c2=O)CCCC3)no1`?
KDM5B inh: inactive; IP6K1 inhibitor: inactive

How did Cc1ccsc1C(=O)N1CCC2(CC1)C(=O)N(c1cccc(F)c1)C2c1ccccc1 (stereo not drawn) do in these assays?
IP6K1 inhibitor: inactive

What do the screens show for `COc1ccc(CN2CC[C@H](c3nc4ccc(OC)cc4[nH]3)C2)cc1`?
KDM5B inh: inactive; IP6K1 inhibitor: inactive

Results for Fc1cc(F)cc(Cc2nc3nccc(-c4cc5ccccc5o4)n3n2)c1 ?
KDM5B inh: inactive; IP6K1 inhibitor: inactive

What do the screens show for `CCc1cc(=O)n(CC(=O)Nc2ccccc2C)c(-c2ccccc2)n1`?
KDM5B inh: inactive; IP6K1 inhibitor: inactive

How did CN(C)c1ccc(-c2nnc([C@H]3CCN(C(=O)c4ccccn4)C3)o2)cc1 do in these assays?
KDM5B inh: inconclusive; IP6K1 inhibitor: inactive

What do the screens show for `Cn1sc(=O)n(Cc2ccccc2)c1=O`?
IP6K1 inhibitor: -83.1; IP6K1 conf: 18.4µM

What do the screens show for `Cc1cc(NCCc2cnccn2)nc(-c2ccccc2O)n1`?
KDM5B inh: inactive; IP6K1 inhibitor: inactive

What do the screens show for `O=C(CCc1ncc(-c2ccc(Cl)cc2)o1)NC1CCS(=O)(=O)C1` (stereo not drawn)?
KDM5B inh: inactive

Results for CC1(C(=O)Nc2ccccc2)CCc2cnc(N3CCOCC3)nc21 (stereo not drawn) ?
KDM5B inh: 35µM; IP6K1 inhibitor: inactive

How did O=C(Nc1cccnc1)c1cc(-c2ccccc2F)cc2c1OCCN2Cc1cccnc1 do in these assays?
KDM5B inh: 35µM; IP6K1 inhibitor: -49; IP6K1 conf: inconclusive

What do the screens show for `COc1ccc(CNC(=O)CN(c2ccc(OC)cc2)S(=O)(=O)c2c(C)[nH]c(=O)[nH]c2=O)cc1`?
KDM5B inh: inactive; IP6K1 inhibitor: inactive

Results for O=C1OC2(c3ccccc31)c1cc(Br)c(O)c(Br)c1Oc1c2cc(Br)c(O)c1Br ?
IP6K1 inhibitor: -69.4; IP6K1 conf: 3.26µM

What do the screens show for `COc1ccc(-c2cc(-c3cccnc3)cn3cncc23)cc1`?
KDM5B inh: 39.8µM; IP6K1 inhibitor: inactive

What do the screens show for `COc1ccc(C(=O)N2CCC(C3CCN(C)CC3)C2)cc1F` (stereo not drawn)?
KDM5B inh: inactive; IP6K1 inhibitor: inactive

Results for CC(NC(=O)N1CCC(NS(=O)(=O)c2cccs2)CC1)c1ccc(F)cc1F (stereo not drawn) ?
KDM5B inh: inactive

Results for COc1ccccc1N1CCN(C(=O)C(OC)c2ccccc2)CC1=O (stereo not drawn) ?
KDM5B inh: inactive; IP6K1 inhibitor: -26; IP6K1 conf: inactive

What do the screens show for `Cc1ccc(NC(=O)N2CC(N3C(=O)c4c(c(C)nn4-c4ccccc4)C3C3CC3)C2)cc1F` (stereo not drawn)?
IP6K1 inhibitor: inactive

How did CCN(CC)c1cc(CCC(=O)NCCc2cccnc2)ccn1 do in these assays?
KDM5B inh: inconclusive; IP6K1 inhibitor: inactive

Results for CCOC(=O)c1cccc(NC(=O)CCCn2nc(C)c3c(C)n(-c4ccccc4)nc3c2=O)c1 ?
KDM5B inh: inactive; IP6K1 inhibitor: -100; IP6K1 conf: inactive
